High-throughput results as filed in PubChem.
PI5P4Ka inh = qHTS for Inhibitors of phosphatidylinositol 5-phosphate 4-kinase (PI5P4K) | Phosphatidylinositol 5-phosphate 4-kinase type-2 alpha (Homo sapiens), P48426 | PI5P4Kalpha enzyme, ADP-Glo luminescence, 60 min; stronger effect = lower value | max response, % | 330,000 tested, 1.2% active; active means max response of -50% or lower; inconclusive means between -30% and -50%; inactive means -30% or higher; further: value at the top dose of about 77 µM; on the % scale 0 is the no-effect control and ±100 the full control effect
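Human PI5P4Kalpha with substrate in 0.038 M HEPES pH 7.4, 0.28 mM EGTA, 0.1% CHAPS, 5% DMSO; reaction started with 5 microM ATP (final), 60 min at room temperature. ADP formed read by ADP-Glo luminescence.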
JMJD2E inh = qHTS Assay for Inhibitors of Human Jumonji Domain Containing 2E (JMJD2E); JMJD2E catalytic domain, FDH-coupled NADH fluorescence (FDH is formaldehyde dehydrogenase); Potency, µM (highest dose often 57.1 µM), without a hit: top-dose activity change, negative = inhibition, hits mostly inhibitors; 230,000 tested, 1.6% active; Lysine-specific demethylase 4E (Homo sapiens), B2RXH2; active means well fitted inhibition curve with a large enough effect, not every such curve was filed as active; inconclusive means small, poorly fitted or top-dose-only effect, or another doubt; inactive means no such curve, though single readings can be large or run the other way;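 further: potency means the concentration at half of the fitted maximal effect; 0% = wells with enzyme and -100% = buffer wells without enzyme; nearly all actives have a fitted effect of over 50% in size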
JMJD2A Tudor inh = qHTS Assay for Inhibitors of JMJD2A-Tudor Domain. Lysine-specific demethylase 4A (Homo sapiens), O75164. Potency, µM (titrated, usually from 114 µM), inactives show at the highest dose activity change, negative = inhibition, actives largely listed as inhibitors. AID 504339, 2011. AlphaScreen JMJD2A-Tudor / H3K4me3 peptide binding. 390,000 tested, 4.4% active; further: potency means the concentration at half of the fitted maximal effect; on the % scale 0 is the no-effect control and ±100 the full control effect; nearly all actives have a fitted effect of over 50% in size
HP1b binding inh = HTS for Inhibitors of HP1-beta Chromodomain Interactions with Methylated Histone Tails; Chromobox protein homolog 1 (Homo sapiens), P83916; AlphaScreen HP1-beta / biotin-H3K9me3 peptide binding; Potency, µM (series often up to 114 µM), without a hit: at the highest dose activity change, negative = inhibition, usual class: inhibitors; 390,000 tested, 0.56% active; further: potency means the concentration at half of the fitted maximal effect; nearly all actives have a fitted effect of over 70% in size
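AlphaScreen: HP1-beta (50 nM) preformed 30 min with biotin-H3(1-18)K9me3 peptide (50 nM) in PBS pH 7.4, 0.01% Tween-20. Compound added for 30 min at RT, then streptavidin donor/nickel chelate acceptor beads (10 ug/mL) for 30 min.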
BAZ2B block = qHTS Assay for Inhibitors of BAZ2B | 360,000 tested, 4.4% active | AlphaScreen BAZ2B-H3K14Ac peptide displacement | Bromodomain adjacent to zinc finger domain protein 2B (Homo sapiens), Q9UIF8 | Potency, µM (highest dose often 114 µM), for inactives: top-dose activity change, negative = inhibition, most hits filed as inhibitors; further: potency means the concentration at half of the fitted maximal effect; on the % scale 0 is the no-effect control and ±100 the full control effect; nearly all actives have a fitted effect of over 60% in size
Target sequence (Q9UIF8 whole entry, looked up, the tested form may be a part): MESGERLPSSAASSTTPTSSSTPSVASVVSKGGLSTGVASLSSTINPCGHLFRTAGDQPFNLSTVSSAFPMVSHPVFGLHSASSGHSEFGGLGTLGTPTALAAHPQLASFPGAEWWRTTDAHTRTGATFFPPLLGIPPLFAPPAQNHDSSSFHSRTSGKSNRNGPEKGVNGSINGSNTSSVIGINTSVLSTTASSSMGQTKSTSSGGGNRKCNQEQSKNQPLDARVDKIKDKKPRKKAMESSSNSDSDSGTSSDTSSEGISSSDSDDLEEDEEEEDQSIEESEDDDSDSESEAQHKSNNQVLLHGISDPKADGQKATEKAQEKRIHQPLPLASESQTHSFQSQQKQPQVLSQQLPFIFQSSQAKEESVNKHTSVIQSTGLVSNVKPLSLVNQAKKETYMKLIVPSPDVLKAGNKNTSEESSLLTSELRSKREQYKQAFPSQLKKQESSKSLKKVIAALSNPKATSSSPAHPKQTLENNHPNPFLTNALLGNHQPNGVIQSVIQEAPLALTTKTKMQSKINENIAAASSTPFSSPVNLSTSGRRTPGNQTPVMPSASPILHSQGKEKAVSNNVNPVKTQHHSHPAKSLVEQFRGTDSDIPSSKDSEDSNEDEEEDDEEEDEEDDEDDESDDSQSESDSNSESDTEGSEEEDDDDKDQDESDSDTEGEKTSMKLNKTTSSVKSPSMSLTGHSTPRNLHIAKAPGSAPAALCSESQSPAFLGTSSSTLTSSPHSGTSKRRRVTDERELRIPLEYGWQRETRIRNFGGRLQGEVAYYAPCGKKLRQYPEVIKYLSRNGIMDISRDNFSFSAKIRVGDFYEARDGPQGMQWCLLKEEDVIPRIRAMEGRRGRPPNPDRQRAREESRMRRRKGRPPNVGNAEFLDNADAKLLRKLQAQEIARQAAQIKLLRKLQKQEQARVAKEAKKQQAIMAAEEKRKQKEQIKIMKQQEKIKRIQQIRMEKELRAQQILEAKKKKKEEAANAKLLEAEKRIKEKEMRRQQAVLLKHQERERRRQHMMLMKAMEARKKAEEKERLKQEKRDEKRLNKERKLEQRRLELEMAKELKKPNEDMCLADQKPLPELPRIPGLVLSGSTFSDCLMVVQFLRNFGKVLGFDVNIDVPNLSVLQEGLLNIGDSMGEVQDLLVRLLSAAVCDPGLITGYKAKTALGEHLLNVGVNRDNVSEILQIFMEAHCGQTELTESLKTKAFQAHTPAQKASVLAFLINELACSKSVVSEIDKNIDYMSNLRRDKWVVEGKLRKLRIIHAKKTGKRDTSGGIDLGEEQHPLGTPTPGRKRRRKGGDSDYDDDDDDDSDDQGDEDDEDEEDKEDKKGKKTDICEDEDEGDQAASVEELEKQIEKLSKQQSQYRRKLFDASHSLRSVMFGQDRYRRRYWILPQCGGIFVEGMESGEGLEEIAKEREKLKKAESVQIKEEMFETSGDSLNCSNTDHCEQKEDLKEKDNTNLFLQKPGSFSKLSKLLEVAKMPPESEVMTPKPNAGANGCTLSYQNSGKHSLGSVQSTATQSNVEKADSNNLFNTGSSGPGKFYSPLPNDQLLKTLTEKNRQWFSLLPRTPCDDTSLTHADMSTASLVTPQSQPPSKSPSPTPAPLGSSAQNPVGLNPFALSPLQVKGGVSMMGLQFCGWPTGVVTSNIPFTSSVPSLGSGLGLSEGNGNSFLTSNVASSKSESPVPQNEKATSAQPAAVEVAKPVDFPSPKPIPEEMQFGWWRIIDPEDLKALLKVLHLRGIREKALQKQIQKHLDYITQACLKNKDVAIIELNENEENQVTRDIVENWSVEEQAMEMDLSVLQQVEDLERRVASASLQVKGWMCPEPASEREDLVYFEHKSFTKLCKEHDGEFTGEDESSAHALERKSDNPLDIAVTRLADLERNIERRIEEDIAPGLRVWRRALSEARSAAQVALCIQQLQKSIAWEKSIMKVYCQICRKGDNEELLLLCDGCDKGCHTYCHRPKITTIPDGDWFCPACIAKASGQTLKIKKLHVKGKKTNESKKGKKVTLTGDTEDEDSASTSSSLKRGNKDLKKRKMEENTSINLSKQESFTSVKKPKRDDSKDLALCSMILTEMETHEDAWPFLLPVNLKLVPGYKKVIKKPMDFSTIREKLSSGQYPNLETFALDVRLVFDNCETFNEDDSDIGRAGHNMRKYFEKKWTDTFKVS
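Protein-peptide AlphaScreen: BAZ2B 50 nM, b-H3K14Ac 50 nM, 1x PBS pH 7.4 + 0.01% Tween-20. Preincubation 30 min RT; cpd 30 min RT (top 110 uM); beads 20 min RT, light-protected.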
L3MBTL1 block = qHTS Assay for the Inhibitors of L3MBTL1. Potency, µM (doses to about 57.1 µM), inactives show top-dose activity, negative = inhibition, usual class: inhibitors. 230,000 tested, 0.66% active. AlphaScreen L3MBTL1–H3K9me1 peptide binding. Lethal(3)malignant brain tumor-like protein 1 (Homo sapiens), Q9Y468; further: potency means the concentration at half of the fitted maximal effect; on the % scale 0 is the no-effect control and ±100 the full control effect; nearly all actives have a fitted effect of over 60% in size
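Displacement of a biotinylated histone H3(1-15) peptide monomethylated at Lys9 (75 nM) from L3MBTL1 (50 nM) was measured by AlphaScreen after a 30 min room-temperature compound incubation; cefsulodin titration served as intraplate control.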
An asterisk follows results filed as active; u = inconclusive; x = no result given; [ ] = dose if it differs, or a comment. Compounds with a hit are over-represented: about 5.7% of the library has one in this group of screens. Unless noted, the call rests on the fitted dose curve; in most records, active means well fitted inhibition curve with a large enough effect; inconclusive means small, poorly fitted or top-dose-only effect; inactive means no such curve, though single readings can be large or run the other way.

SMILES | PI5P4Ka inh | JMJD2E inh | JMJD2A Tudor inh | HP1b binding inh | BAZ2B block | L3MBTL1 block
CCN1CCN(Cc2ccc(NC(=O)c3cc(NC(=O)c4ccno4)cc(OC)c3)cc2C(F)(F)F)CC1 | -3 | 5% | u | 14% | -30% | x
COc1ccc(/C=N/N2CCN(c3ccc(Cl)cc3)CC2)cc1 | 13 | x | -18% | 18% | -24% | -3%
O=C(Nc1ccnn1C1CCN(C2CCCCC2)CC1)c1ccccc1 | -1 | x | 3% | 2% | 3% | x
Cc1ccc(C)c(NC(=S)N2CCC(NC(=O)c3ccc(F)cc3)CC2)c1 | -7 | x | 2% | 22% | -2% | x
Cc1[nH]c(=S)c(C#N)c(C)c1C(=O)Nc1ccccc1 | -14 | u | 8.9µM* | u | -4% | x
O=C1OC(c2ccccc2)=C/C1=C/N1CCCCC1 | x | -23% | u | -22% | 50µM* | -5%
CN(C)c1cccc(S(=O)(=O)N2CCN(S(=O)(=O)c3ccc4c(c3)OCCO4)CC2)c1 | x | x | -23% | x | x | x
Cc1ccc(NC(=O)CSc2nc3ccc(NC(=O)c4ccco4)cc3s2)cc1 | x | x | -35% | 13% | 79µM* | x
Cn1cccc1/C=N/n1c(-c2ccccc2)n[nH]c1=S | 2 | -9% | 3.5µM* | u | u | -3%
CCN(c1cccc(C)c1)c1ncnc2c1cnn2-c1cccc(Cl)c1 | x | x | 28% | 20% | 17% | x
CC(C)CSc1nnc(-c2ccccc2)c(-c2ccccc2)n1 | x | x | 32% | 54% | 30% | x
N=C1/C(=C\c2ccc(Br)o2)C(=O)N=C2SC(CC(=O)N3CCCCC3)=NN12 | -66* | x | -31% | 17% | u | x
CCCCCCCC(=O)NNC(=O)Cc1ccccc1 | x | 9% | 6% | 24% | -37% | -1%
COc1ccc(S(=O)(=O)N(CC(=O)Nc2ccc3c(c2)OCO3)c2ccccc2OC)cc1 | -11 | -2% | -24% | 10% | -27% | -19%
Brc1ccc(CN2CCN(c3ccccc3)CC2)o1 | -3 | x | 3.2µM* | u | 56µM* | -1%
CC(C)Nc1cc(N2CCN(C3CCCCC3)CC2)c2noc3c2c1C(=O)c1ccccc1-3 | x | x | 22µM* | u | 13µM* | x
COc1cc(/C=N/Nc2nc(C)cc(C)n2)ccc1OC(=O)c1ccco1 | -9 | -9% | -1% | 31% | -23% | 1%
COc1ccccc1C(=O)NCc1nnnn1-c1ccc(C)c(C)c1 | x | x | -10% | 19%[57 µM] | 8% | x
O=C(CSc1n[nH]c(-c2ccccc2)n1)NC(=O)NCc1ccco1 | -55* | 1% | -35% | 9% | u | u
COc1ccc(C(=O)N(Cc2cc(OC)c(OC)c(OC)c2)CC2CCCO2)cc1 (stereo unspecified) | x | x | -8% | 13% | -6% | x
Cn1nc([N+](=O)[O-])c(C(C#N)c2nc3ccccc3n2C)c(Cl)c1=O (stereo unspecified) | -9 | -11% | u | u | 35µM* | -17%
COc1ccc(N2CCN(C(CNC(=O)c3ccc(C)cc3)c3ccc4c(c3)OCO4)CC2)cc1 (stereo unspecified) | x | x | 28µM* | -18%[57 µM] | 20µM* | x
C#CCN1C(=O)S/C(=C\c2ccc(-c3ccc(Cl)c(C(=O)O)c3)o2)C1=O | u | x | -1% | 32% | -32% | u
N#Cc1c(N)nc2c3c(sc(=N)c2c1N)NC(=O)CC3c1ccccc1 (stereo unspecified) | -87* | u | -15%[57.1 µM] | 26% | 3% | -2%
Cc1ccc(C(c2sc3nc(-c4ccco4)nn3c2O)N2CCN(Cc3ccccc3)CC2)cc1 (stereo unspecified) | x | x | u | 19% | u | x
SMILES | PI5P4Ka inh | JMJD2E inh | JMJD2A Tudor inh | HP1b binding inh | BAZ2B block | L3MBTL1 block
c1ccc(CN2CCN(C3=Nc4cccc5cccc3c45)CC2)cc1 | 5 | -17% | u | u | u | x
COCCCN=C1NN=C(c2cc(C)n(-c3ccccc3F)c2C)CS1 | -3 | 32µM* | u | -4% | 71µM* | -26%
Cc1ccc(C(OCC(O)CNC(C)c2ccccc2)c2ccccc2)cc1 (stereo unspecified) | 24 | u | 1.3µM* | u | 40µM* | 14%
COc1ccc(N2CCN(c3nc4c(C)cccn4c(=O)c3/C=C(\C#N)C(N)=O)CC2)cc1 | 4 | x | u | -10% | 35µM* | x
O=C(CNCc1ccccc1)NCCCN1CCCC1=O | 1 | x | 2µM* | u | -13% | x
Cc1ccccc1-n1sc2cc(F)ccc2c1=O | -88* | 11µM* | 4.5µM* | 16µM* | 4.5µM* | x
CC(=O)Nc1ccc(NC(=S)Nc2ccccc2)cc1 | 0 | -1% | -7% | 26% | 11% | 5%
CN(C)c1ccc(C(=O)OCC(=O)Nc2ccc(N3CCOCC3)cc2)cc1 | -6 | -24% | 4% | 24% | -2% | 0%
CSc1nnc(N2C(=O)C(O)=C(C(=O)c3ccco3)C2c2cccc(Cl)c2)s1 (stereo unspecified) | 1 | x | u | 33% | 79µM* | x
Cc1cccc(OCc2nc(CC(=O)Nc3ccc(C)cc3C)cs2)c1 | x | x | -10% | 23% | -3% | x
Cc1ccc(NCc2ccc(O)c3ncccc23)cc1 | u | -2% | 8.9µM* | u | -25% | -25%
O=C(CSc1ccccc1)OCC(=O)N1CCN(C(=O)c2ccco2)CC1 | -8 | x | -14% | 31% | 12% | 3%
CCOC(=O)c1ccc(NC(=O)c2cc3sccc3n2Cc2ccc(Cl)cc2)cc1 | x | x | -30% | 20% | -7% | x
COc1ccc(CN2CCN(Cc3cccc(F)c3)CC2)cc1OC | -10 | x | 3.2µM* | u | 22µM* | x
Cn1nnc2c(N3CCN(Cc4ccccc4)CC3)ncnc21 | x | x | -10% | 39% | x | x
NC(=O)c1cnn2c(-c3ccc(Cl)cc3Cl)ccnc12 | 0 | x | -6% | 32% | -9% | x
CCOC(=O)c1ccc(-n2c(CCC(=O)O)ccc2-c2ccccc2)cc1O | x | x | -33% | -24% | 45µM* | x
Cc1ccc(S(=O)(=O)NNC(=O)C(=O)NNS(=O)(=O)c2ccc(C)cc2)cc1 | 6 | 7% | 35µM* | 33% | -38% | 1%
CCOC(=O)c1cc2c(ccn2C)n1CC(=O)N1CCCC(C)C1 (stereo unspecified) | 1 | u | -18% | -9% | u | -13%
CCC(=O)N1CCc2cc(Br)cc(S(=O)(=O)NCCc3ccccc3)c21 | x | x | 12% | 33% | -1% | x
O=C(O)c1ccc(S(=O)(=O)c2ccc(Sc3ccc(C(=O)O)c(C(=O)O)c3)cc2)cc1 | -24 | u | -14% | 16% | 50µM* | -6%
O=C(CN(c1ccccc1)S(=O)(=O)c1ccccc1)NCCSCc1ccco1 | u | -29% | 56µM* | -16% | 50µM* | -14%
